From PubChem BioAssay (EPA / NIEHS)
“And” between values parts separate entries of the source, which are not always exact repeats. Equal entries are not always repeated. Records with an inconclusive call do not appear. A structure can be active in one record and inactive in another. The source made the active and inactive calls. Rule for the calls, unless noted: active = hit-call score of the fitted dose curve at least 0.9, where 1 is the maximum; inactive = score below 0.9.

Columns and labels:
[1] = biological target: Bile acid receptor (Homo sapiens) (UniProt Q96RI1); experiment: ATG_FXR_TRANS: Attagene TRANS-FACTORIAL HepG2 Assay for Farnesoid X Receptor (FXR) (AID 2282979; active = hit-call score of the fitted dose curve at least 0.9, where 1 is the maximum;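 note: hits raise reporter mRNA above DMSO so AC50 marks FXR activation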); details: HepG2 Attagene TRANS FXR-GAL4 reporter transcription
Procedure, shortened: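 HepG2 cells were transiently transfected with GAL4-UAS reporters driven by chimeric NR-Gal4 proteins and dosed for 24 h. Reporter mRNA was quantified by RT-PCR, fluorescent labelling, HpaI digestion and capillary electrophoresis, with gain of signal scored versus DMSO.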

[2] = biological target: Oxysterols receptor LXR-alpha (Homo sapiens) (UniProt Q13133); experiment: ATG_LXRa_TRANS: Attagene TRANS-FACTORIAL HepG2 Assay for human Liver X Receptor alpha (LXRa) (AID 2282980; active = hit-call score of the fitted dose curve at least 0.9, where 1 is the maximum); details: HepG2 Attagene TRANS reporter, LXRa transactivation
Procedure, shortened: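 HepG2 cells transiently transfected with GAL4-UAS reporter units for chimeric NR-Gal4 proteins, exposed to chemicals for 24 h. Reporter mRNA quantified by RT-PCR and capillary electrophoresis; gain of signal fitted relative to DMSO.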

[3] = biological target: Oxysterols receptor LXR-beta (Homo sapiens) (UniProt P55055); experiment: ATG_LXRb_TRANS: Attagene TRANS-FACTORIAL HepG2 Assay for human Liver X Receptor beta (LXRb) (AID 2282981; active = hit-call score of the fitted dose curve at least 0.9, where 1 is the maximum); details: HepG2 Attagene TRANS GAL4-LXRb reporter, mRNA
Procedure, shortened: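 Liver-derived HepG2 cells transfected with Gal4-responsive reporters were dosed for 24 h. Activation was scored as rise in reporter mRNA, by RT-PCR and capillary electrophoresis, above DMSO baseline.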

[4] = biological target: Hepatocyte nuclear factor 4-alpha (Homo sapiens) (UniProt P41235); experiment: ATG_HNF4a_TRANS: Attagene TRANS-FACTORIAL HepG2 Assay for human Hepatocyte Nuclear Factor 4 alpha (HNF4a) (AID 2282982; active = hit-call score of the fitted dose curve at least 0.9, where 1 is the maximum); details: HepG2 HNF4a transactivation reporter, mRNA readout
Procedure, shortened: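 Using HepG2 liver cells transfected with GAL4-UAS reporter units, chemical-induced mRNA increases were assessed after 24 hours. Fluorescent RT-PCR fragments were separated by capillary electrophoresis and compared with DMSO negative controls.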

[5] = ATG_M_32_TRANS: Attagene TRANS-FACTORIAL HepG2 Assay for M32 Transcription Factor (Internal Marker) (AID 2282984; active = hit-call score of the fitted dose curve at least 0.9, where 1 is the maximum;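 note: transcript level of a background control reporter unit measured by RT-PCR and capillary electrophoresis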); details: HepG2 Attagene TRANS M32 internal marker reporter
Procedure, shortened: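 Fluorescence-detected mRNA induction, HepG2 liver cells, 24 h after dosing. Multiple GAL4-UAS reporter units introduced by transient transfection; background-control endpoint analysed for gain of signal against DMSO.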

[6] = biological target: Transcriptional activator Myb (Homo sapiens) (UniProt P10242); experiment: ATG_Myb_CIS: Attagene CIS-FACTORIAL HepG2 Assay for human Myeloblastosis (Myb) Proto-Oncogene Transcription Factor (AID 2282986); details: HepG2 Attagene CIS-FACTORIAL Myb reporter transcription; actives raise or lower the signal
Procedure, shortened: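 HepG2 cells were transiently transfected with cis-regulated multiple reporter transcription units reflecting endogenous Myb activity, then exposed to compound for 24 hours. Reporter mRNA was measured by RT-PCR with capillary electrophoresis; bidirectional fitting versus DMSO baseline.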

[7] = biological target: Nuclear respiratory factor 1 (Homo sapiens) (UniProt Q16656); experiment: ATG_NRF1_CIS: Attagene CIS-FACTORIAL HepG2 Assay for human Nuclear Respiratory Factor 1 (NRF1) Orphan Gene (AID 2282987); details: HepG2 NRF1 cis-element reporter, Attagene multiplex; actives raise or lower the signal
Procedure, shortened: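 HepG2 cells transiently transfected with multiple reporter transcription units under cis-regulatory promoter control, so endogenous transcription-factor activity is read. After 24 h compound exposure, reporter mRNA quantified by RT-PCR, fluorescent labelling, HpaI digestion and capillary electrophoresis; bidirectional fitting versus DMSO.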

[8] = ATG_NFI_CIS: Attagene CIS-FACTORIAL HepG2 Assay for human Nuclear Factor I (NFI) (AID 2282989); details: HepG2 cis-regulatory reporter, NFI response element transcription; actives raise or lower the signal
Procedure, shortened: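 Read-out: reporter mRNA via RT-PCR plus capillary electrophoresis with fluorescence detection. Transiently transfected HepG2 (endogenous TF activity on cis promoters), 24 h compound exposure; gain or loss of signal fitted against DMSO.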

[9] = ATG_NF_kB_CIS: Attagene CIS-FACTORIAL HepG2 Assay for human Nuclear Factor Kappa B (NF-kB) (AID 2282991); details: HepG2 Attagene cis-factorial NF-kB reporter mRNA; actives raise or lower the signal
Procedure, shortened: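 HepG2 cells transiently transfected with multiplexed cis-element reporter units measuring endogenous transcription factor activity; reporter mRNA read 24 h after dosing by RT-PCR, fluorescent labelling, HpaI digestion and capillary electrophoresis. Bidirectional fit against DMSO baseline.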

[10] = ATG_Oct_MLP_CIS: Attagene CIS-FACTORIAL HepG2 Assay for human Octamer-Binding Transcription Factor (Oct) (AID 2282993); details: HepG2 Attagene cis-factorial Oct reporter, mRNA; actives raise or lower the signal
Procedure, shortened: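 Read-out: reporter mRNA via RT-PCR plus capillary electrophoresis of 6-FAM-labelled fragments. Transiently transfected HepG2, 24 h exposure, endogenous TF activity on cis elements. Gain or loss of signal fitted relative to DMSO.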

[11] = biological target: Cellular tumor antigen p53 (Homo sapiens) (UniProt P04637); experiment: ATG_p53_CIS: Attagene CIS-FACTORIAL HepG2 Assay for human p53 Transcription Factor (AID 2282994); details: HepG2 p53 cis-element reporter, Attagene mRNA; actives raise or lower the signal
Procedure, shortened: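 Endogenous p53 activity read in transiently transfected HepG2 from a cis-element-driven reporter transcript after 24 h exposure. RNA reverse-transcribed, PCR-amplified, fluorescently labelled and sized by capillary electrophoresis; gain or loss fitted against DMSO baseline.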

[12] = BSK_3C_TissueFactor: BioMAP Diversity Plus: 3C Assay for Tissue Factor Biomarker Activity (AID 2282997); details: BioMAP 3C HUVEC, tissue factor biomarker readout; actives raise or lower the signal
Procedure, shortened: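 Tissue Factor measured by ELISA, 24 h after treatment of primary HUVEC in the BioMAP 3C setting.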

[13] = BSK_3C_uPAR: BioMAP Diversity Plus: 3C Assay for Urokinase-type plasminogen activator receptor (uPAR) Biomarker Activity (AID 2282998); details: BioMAP 3C HUVEC, uPAR biomarker ELISA; actives raise or lower the signal
Procedure, shortened: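 HUVEC primary cells; 24 h post-dose; uPAR by ELISA; gain or loss of signal fitted bidirectionally vs DMSO baseline.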

[14] = BSK_3C_VCAM1: BioMAP Diversity Plus: 3C Assay for Vascular cell adhesion molecule 1 (VCAM1) Biomarker Activity (AID 2282999); details: BioMAP 3C HUVEC, VCAM1 ELISA, cytokine-stimulated; actives raise or lower the signal
Procedure, shortened: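 Vascular primary endothelium (human umbilical vein) was exposed to chemicals and assayed 24 h later. VCAM-1 levels came from ELISA, with DMSO serving as baseline for bidirectional fitting.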

[15] = BSK_4H_Eotaxin3: BioMAP Diversity Plus: 4H Assay for Eotaxin 3 Biomarker Activity (AID 2283000); details: primary human endothelial cells (HUVEC); actives raise or lower the signal;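 note: CCL26 protein level quantified by ELISA in parallel with SRB cytotoxicity check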
Procedure, shortened: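 Eotaxin-3 (CCL26) levels were measured by ELISA in HUVEC primary cultures 24 h post-dosing. Gain or loss of signal was fitted in both directions, with DMSO serving as baseline and negative control.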

[16] = ATG_M_06_TRANS: Attagene TRANS-FACTORIAL HepG2 Assay for M06 Transcription Factor (Internal Marker) (AID 2282983; active = hit-call score of the fitted dose curve at least 0.9, where 1 is the maximum); details: HepG2 Attagene TRANS M06 internal marker reporter
Procedure, shortened: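 mRNA levels of a reporter transcript, quantified as FAM fluorescence on capillary electrophoresis, served as readout. HepG2 cells expressing exogenous GAL4-chimera reporter constructs were exposed for 24 h. Gain of signal over DMSO was evaluated.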

[17] = biological target: Myc proto-oncogene protein (Homo sapiens) (UniProt P01106); experiment: ATG_Myc_CIS: Attagene CIS-FACTORIAL HepG2 Assay for human Myelocytomatosis (Myc) Proto-Oncogene Transcription Factor (AID 2282990); details: HepG2, Attagene cis-reporter transcription factor activity; actives raise or lower the signal
Procedure, shortened: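 DMSO-normalised, bidirectionally fitted reporter mRNA signal. HepG2 cells transfected with cis reporter constructs, treated 24 h; transcripts detected by RT-PCR, 6-FAM primer extension and CE.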

[18] = biological target: Nuclear receptor subfamily 4 group A member 2 (Homo sapiens) (UniProt P43354); experiment: ATG_NURR1_TRANS: Attagene TRANS-FACTORIAL HepG2 Assay for human Nuclear Receptor Related Protein 1 (NURR1) (AID 2282985; active = hit-call score of the fitted dose curve at least 0.9, where 1 is the maximum); details: HepG2 Attagene TRANS reporter, mRNA readout
Procedure, shortened: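 Chimeric NR-Gal4 proteins were expressed in human HepG2 cells bearing GAL4-UAS reporter units, and induced reporter mRNA was quantified 24 h post-dosing by RT-PCR and capillary electrophoresis.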

[19] = ATG_NRF2_ARE_CIS: Attagene CIS-FACTORIAL HepG2 Assay for human Nuclear Factor Erythroid 2 Related Factor 2 (NFR2) response to Antioxidant Response Elements (ARE) (AID 2282992); details: HepG2 Attagene ARE/NRF2 reporter, transcription factor activity; actives raise or lower the signal
Procedure, shortened: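 Endogenous transcription factor activity read out as reporter transcript levels (RT-PCR plus capillary electrophoresis, fluorescence) in transiently transfected HepG2 cells. Measured at 24 h after dosing; gain or loss of signal fitted versus DMSO.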

Measured: AC50

Chain of Myc proto-oncogene protein (Homo sapiens) (P01106 whole entry, looked up): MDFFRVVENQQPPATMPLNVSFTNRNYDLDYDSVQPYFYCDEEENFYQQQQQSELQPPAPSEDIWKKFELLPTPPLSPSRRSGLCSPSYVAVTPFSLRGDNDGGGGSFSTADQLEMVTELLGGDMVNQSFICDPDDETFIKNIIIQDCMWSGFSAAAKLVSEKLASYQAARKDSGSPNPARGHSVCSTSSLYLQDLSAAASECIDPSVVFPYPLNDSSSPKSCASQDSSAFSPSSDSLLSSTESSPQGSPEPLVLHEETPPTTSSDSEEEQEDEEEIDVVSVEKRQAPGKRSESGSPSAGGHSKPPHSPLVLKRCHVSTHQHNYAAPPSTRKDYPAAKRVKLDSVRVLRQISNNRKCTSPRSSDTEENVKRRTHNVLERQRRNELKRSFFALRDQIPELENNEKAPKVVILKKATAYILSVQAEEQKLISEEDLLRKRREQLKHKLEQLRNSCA
Chain of Nuclear receptor subfamily 4 group A member 2 (Homo sapiens) (P43354 whole entry, looked up, the tested form may be a part): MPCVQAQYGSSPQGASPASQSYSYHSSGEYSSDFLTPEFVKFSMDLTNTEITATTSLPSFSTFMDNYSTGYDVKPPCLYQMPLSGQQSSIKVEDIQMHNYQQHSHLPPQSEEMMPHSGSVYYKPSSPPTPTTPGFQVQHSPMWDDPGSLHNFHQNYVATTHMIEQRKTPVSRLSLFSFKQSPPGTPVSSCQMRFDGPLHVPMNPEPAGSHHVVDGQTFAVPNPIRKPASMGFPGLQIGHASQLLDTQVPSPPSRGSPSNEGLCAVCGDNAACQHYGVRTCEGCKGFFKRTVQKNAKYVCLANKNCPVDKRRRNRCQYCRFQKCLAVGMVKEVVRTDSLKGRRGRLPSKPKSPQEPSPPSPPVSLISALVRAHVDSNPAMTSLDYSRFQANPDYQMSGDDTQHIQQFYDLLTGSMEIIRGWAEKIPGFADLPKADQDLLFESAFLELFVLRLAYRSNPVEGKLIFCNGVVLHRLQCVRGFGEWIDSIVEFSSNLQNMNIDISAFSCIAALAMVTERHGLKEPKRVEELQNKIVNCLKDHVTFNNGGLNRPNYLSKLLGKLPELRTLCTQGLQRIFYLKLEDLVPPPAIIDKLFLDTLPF
Chain of Transcriptional activator Myb (Homo sapiens) (P10242 whole entry, looked up): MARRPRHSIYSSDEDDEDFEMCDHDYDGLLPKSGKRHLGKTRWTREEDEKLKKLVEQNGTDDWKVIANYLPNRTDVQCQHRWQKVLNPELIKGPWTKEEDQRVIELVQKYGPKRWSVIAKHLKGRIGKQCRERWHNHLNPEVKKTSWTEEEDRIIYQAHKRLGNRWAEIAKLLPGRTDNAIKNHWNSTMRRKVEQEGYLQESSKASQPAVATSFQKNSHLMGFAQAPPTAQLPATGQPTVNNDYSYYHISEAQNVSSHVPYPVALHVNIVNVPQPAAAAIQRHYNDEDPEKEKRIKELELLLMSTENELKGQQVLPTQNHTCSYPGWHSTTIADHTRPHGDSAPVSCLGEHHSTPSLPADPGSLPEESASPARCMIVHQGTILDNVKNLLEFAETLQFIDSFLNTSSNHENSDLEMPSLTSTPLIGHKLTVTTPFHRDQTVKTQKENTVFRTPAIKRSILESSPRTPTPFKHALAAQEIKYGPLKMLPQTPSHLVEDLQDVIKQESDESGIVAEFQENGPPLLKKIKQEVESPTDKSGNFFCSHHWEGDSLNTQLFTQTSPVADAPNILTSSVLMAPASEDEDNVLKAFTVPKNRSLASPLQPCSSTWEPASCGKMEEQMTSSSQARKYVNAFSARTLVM
Chain of Bile acid receptor (Homo sapiens) (Q96RI1 whole entry, looked up, the tested form may be a part): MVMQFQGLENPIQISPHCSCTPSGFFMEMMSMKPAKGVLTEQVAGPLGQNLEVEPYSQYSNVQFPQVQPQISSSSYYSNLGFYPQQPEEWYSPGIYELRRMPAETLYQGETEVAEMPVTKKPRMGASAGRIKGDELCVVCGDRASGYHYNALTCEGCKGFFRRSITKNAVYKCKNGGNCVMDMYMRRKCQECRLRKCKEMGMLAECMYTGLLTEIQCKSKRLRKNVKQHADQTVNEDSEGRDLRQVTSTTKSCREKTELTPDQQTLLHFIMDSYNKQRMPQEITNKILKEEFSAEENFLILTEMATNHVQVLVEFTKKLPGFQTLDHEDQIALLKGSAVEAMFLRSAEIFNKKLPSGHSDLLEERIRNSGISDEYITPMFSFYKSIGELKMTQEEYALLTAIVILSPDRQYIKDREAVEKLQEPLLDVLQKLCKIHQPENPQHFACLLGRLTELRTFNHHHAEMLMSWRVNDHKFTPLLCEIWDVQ
Chain of Hepatocyte nuclear factor 4-alpha (Homo sapiens) (P41235 whole entry, looked up, the tested form may be a part): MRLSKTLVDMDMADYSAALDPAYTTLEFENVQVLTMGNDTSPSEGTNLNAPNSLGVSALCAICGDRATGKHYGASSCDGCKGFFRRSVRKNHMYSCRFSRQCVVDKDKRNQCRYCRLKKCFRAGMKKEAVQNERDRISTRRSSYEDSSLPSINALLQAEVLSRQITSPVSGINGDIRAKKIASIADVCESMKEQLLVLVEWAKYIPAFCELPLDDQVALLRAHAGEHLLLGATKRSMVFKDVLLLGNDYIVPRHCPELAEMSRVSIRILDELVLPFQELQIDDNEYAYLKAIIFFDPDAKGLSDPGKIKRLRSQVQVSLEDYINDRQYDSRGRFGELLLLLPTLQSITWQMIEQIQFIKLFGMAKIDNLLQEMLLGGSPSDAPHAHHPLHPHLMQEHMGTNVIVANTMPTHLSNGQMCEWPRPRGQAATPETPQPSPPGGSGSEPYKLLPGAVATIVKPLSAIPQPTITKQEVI
Chain of Nuclear respiratory factor 1 (Homo sapiens) (Q16656 whole entry, looked up): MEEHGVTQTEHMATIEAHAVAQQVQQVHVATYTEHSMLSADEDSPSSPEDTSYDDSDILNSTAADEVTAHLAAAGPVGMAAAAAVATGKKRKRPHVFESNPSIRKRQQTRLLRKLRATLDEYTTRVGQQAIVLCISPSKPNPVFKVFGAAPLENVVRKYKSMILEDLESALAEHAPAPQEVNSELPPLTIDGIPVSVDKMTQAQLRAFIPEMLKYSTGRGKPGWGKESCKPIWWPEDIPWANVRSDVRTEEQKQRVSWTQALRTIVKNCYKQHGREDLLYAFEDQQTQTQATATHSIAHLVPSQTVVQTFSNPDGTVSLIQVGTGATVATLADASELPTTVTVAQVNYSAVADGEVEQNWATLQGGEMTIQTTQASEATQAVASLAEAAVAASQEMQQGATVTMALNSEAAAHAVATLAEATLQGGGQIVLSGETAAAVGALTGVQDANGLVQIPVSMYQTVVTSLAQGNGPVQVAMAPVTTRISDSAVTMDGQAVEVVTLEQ
Chain of Oxysterols receptor LXR-beta (Homo sapiens) (P55055 whole entry, looked up, the tested form may be a part): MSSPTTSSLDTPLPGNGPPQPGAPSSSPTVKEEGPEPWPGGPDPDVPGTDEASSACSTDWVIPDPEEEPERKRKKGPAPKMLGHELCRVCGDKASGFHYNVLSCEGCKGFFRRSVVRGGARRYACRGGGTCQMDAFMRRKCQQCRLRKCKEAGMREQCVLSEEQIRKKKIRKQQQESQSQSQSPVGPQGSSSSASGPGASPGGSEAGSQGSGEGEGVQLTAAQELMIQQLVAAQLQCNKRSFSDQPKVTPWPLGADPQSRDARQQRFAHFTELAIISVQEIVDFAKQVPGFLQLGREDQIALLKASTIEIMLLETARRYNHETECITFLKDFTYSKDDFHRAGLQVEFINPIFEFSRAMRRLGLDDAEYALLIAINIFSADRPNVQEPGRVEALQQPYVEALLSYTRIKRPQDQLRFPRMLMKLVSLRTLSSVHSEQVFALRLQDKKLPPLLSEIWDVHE
Chain of Cellular tumor antigen p53 (Homo sapiens) (P04637 whole entry, looked up): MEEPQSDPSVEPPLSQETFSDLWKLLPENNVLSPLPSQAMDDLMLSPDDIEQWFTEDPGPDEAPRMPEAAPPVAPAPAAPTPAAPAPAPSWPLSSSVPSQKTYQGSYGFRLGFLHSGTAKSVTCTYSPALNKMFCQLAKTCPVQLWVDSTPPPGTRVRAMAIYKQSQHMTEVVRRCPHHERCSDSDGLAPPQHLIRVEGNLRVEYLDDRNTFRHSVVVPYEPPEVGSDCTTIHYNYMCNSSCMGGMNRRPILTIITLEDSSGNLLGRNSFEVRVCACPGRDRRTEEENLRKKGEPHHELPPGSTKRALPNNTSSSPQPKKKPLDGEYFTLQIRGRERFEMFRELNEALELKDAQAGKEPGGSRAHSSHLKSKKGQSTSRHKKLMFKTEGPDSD
Chain of Oxysterols receptor LXR-alpha (Homo sapiens) (Q13133 whole entry, looked up, the tested form may be a part): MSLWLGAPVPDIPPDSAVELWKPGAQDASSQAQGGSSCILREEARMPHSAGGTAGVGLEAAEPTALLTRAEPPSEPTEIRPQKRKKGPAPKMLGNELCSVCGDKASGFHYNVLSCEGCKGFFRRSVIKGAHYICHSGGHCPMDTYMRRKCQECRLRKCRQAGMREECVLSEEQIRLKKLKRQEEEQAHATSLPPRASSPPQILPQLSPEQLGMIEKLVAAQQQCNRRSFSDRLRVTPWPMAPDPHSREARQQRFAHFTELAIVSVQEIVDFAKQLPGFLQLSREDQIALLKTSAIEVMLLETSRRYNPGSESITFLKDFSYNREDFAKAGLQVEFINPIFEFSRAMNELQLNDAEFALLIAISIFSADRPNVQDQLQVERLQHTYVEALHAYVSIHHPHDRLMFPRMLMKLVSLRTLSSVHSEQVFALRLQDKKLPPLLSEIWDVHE

CCCCOC(=O)[C@@H](C)Oc1ccc(Oc2ccc(C(F)(F)F)cn2)cc1
not listed: [16] | [17] | [18] | [19]
inactive: all other assays above

c1ccc(Nc2ccccc2)cc1
active: [10] 50 µM
inactive: [2] | [3] | [4] | [16] | [5] | [6] | [7] | [8] | [17] | [9] | [10] | [11] | [12] | [13] | [14] | [15]

S=C(S)NCCNC(=S)S.[Mn+2].[S-]C([S-])=NCCN=C([S-])[S-].[Zn+2]
active: [12] 6.82 µM [middle of 6 runs] | [14] 7.78 µM and 7.28 µM and 10 µM
inactive: [2] | [3] | [4] | [16] | [5] | [18] | [6] | [7] | [8] | [17] | [19] | [10] | [12] | [13] | [14] | [15]

O=C(c1ccc(O)cc1O)c1ccc(O)cc1O
active: [7] 46.5 µM | [12] 29.2 µM
inactive: [1] | [2] | [3] | [4] | [16] | [5] | [6] | [7] | [8] | [17] | [9] | [19] | [10] | [11] | [13] | [14] | [15]

CCOC(=O)NCCOc1ccc(Oc2ccccc2)cc1
active: [19] 13.1 µM | [10] 14 µM | [13] 30.4 µM
not listed: [4] | [5] | [18]
inactive: all other assays above

C[C@]12CC[C@@H]3c4ccc(O)cc4C[C@@H](CCCCCCCCCS(=O)CCCC(F)(F)C(F)(F)F)[C@H]3[C@@H]1CC[C@@H]2O (some centres not stated)
not listed: [17] | [18]
inactive: all other assays above
